# Source: the supplement of paper PMC10849652
# Of roughly 8,800 targets only a part is listed; those with a hit were picked by preference. About 0.5% of all pairs of compound and target were hits. Values without a mark were called inactive.
# Experiments:
# Test in all cases: log2 fold change, soluble protein after heating vs DMSO (PISA); higher = thermal stabilisation; K562 lysate, 10 uM; active = over 0.2 and 3.5 SD of the protein, either way, in both replicates (recomputed)
# alvocidib = compound: CN1CC[C@H](c2c(O)cc(O)c3c(=O)cc(-c4ccccc4Cl)oc23)[C@H](O)C1 [alvocidib]
# Method in brief: (§1)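 Thermal stability, expressed as log-two fold change relative to solvent controls, is given from duplicates. Crude K562 extract in PBS pH 7.4 with 1 mM MgCl2, at 1 mg/mL protein, was treated with 10 μM compound for 30 min and heated in aliquots for 3 min across 48°C-58°C. After pooling, adjustment to 0.5% NP-40 at 4°C and centrifugation at 21,000xg for 90 min, supernatant protein was measured by TMTpro 16plex LC-MS/MS with channel sums equalised.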
# Tubastatin A = compound: CN1CCc2c(c3ccccc3n2Cc2ccc(C(=O)NO)cc2)C1 [Tubastatin A]
# Method in brief: as §1
# [1] = compound: CNC(=O)C1=CC=CC=C1NC2=NC(=NC=C2Cl)NC3=C(C=C(C=C3)N4CCOCC4)OC
# Method in brief: as §1
# defactinib = compound: CNC(=O)c1ccc(Nc2ncc(C(F)(F)F)c(NCc3nccnc3N(C)S(C)(=O)=O)n2)cc1 [defactinib]
# Method in brief: as §1
# [2] = compound: CNc1nc(-c2ccc3c(N)n[nH]c3c2)cc(N2C[C@@H](C(=O)NC3CCCCC3)CC[C@H]2C)n1
# Method in brief: as §1
# encorafenib = compound: COC(=O)N[C@@H](C)CNc1nccc(-c2cn(C(C)C)nc2-c2cc(Cl)cc(NS(C)(=O)=O)c2F)n1 [encorafenib]
# Method in brief: as §1
# [3] = compound: COC(=O)[C@H](CCSC)NC(=O)C1=C(C=C(C=C1)NC[C@H](CS)N)C2=CC=CC=C2
# Method in brief: as §1
# alisertib = compound: COc1cc(Nc2ncc3c(n2)-c2ccc(Cl)cc2C(c2c(F)cccc2OC)=NC3)ccc1C(=O)O [alisertib]
# Method in brief: as §1
# [4] = compound: COc1cc2nc(-c3cc(F)ccc3O)nc(N[C@@H]3CNC[C@H]3C(C)(C)O)c2cc1OC
# Method in brief: as §1
# gefitinib = compound: COc1cc2ncnc(Nc3ccc(F)c(Cl)c3)c2cc1OCCCN1CCOCC1 [gefitinib]
# Method in brief: as §1
# lapatinib = compound: CS(=O)(=O)CCNCc1ccc(-c2ccc3ncnc(Nc4ccc(OCc5cccc(F)c5)c(Cl)c4)c3c2)o1 [lapatinib]
# Method in brief: as §1
# pictilisib = compound: CS(=O)(=O)N1CCN(Cc2cc3nc(-c4cccc5[nH]ncc45)nc(N4CCOCC4)c3s2)CC1 [pictilisib]
# Method in brief: as §1
# crizotinib = compound: C[C@@H](Oc1cc(-c2cnn(C3CCNCC3)c2)cnc1N)c1c(Cl)ccc(F)c1Cl [crizotinib]
# Method in brief: as §1
# [5] = compound: C[C@H](C1=CC=C(C=C1)C(=O)NC2=C3C=CNC3=NC=C2)N
# Method in brief: as §1
# duvelisib = compound: C[C@H](Nc1ncnc2nc[nH]c12)c1cc2cccc(Cl)c2c(=O)n1-c1ccccc1 [duvelisib]
# Method in brief: as §1
# gandotinib = compound: Cc1cc(Nc2cc(CN3CCOCC3)c3nc(C)c(Cc4ccc(Cl)cc4F)n3n2)n[nH]1 [gandotinib]
# Method in brief: as §1
# tozasertib = compound: Cc1cc(Nc2cc(N3CCN(C)CC3)nc(Sc3ccc(NC(=O)C4CC4)cc3)n2)n[nH]1 [tozasertib]
# Method in brief: as §1
# doramapimod = compound: Cc1ccc(-n2nc(C(C)(C)C)cc2NC(=O)Nc2ccc(OCCN3CCOCC3)c3ccccc23)cc1 [doramapimod]
# Method in brief: as §1
# bafetinib = compound: Cc1ccc(NC(=O)c2ccc(CN3CC[C@H](N(C)C)C3)c(C(F)(F)F)c2)cc1Nc1nccc(-c2cncnc2)n1 [bafetinib]
# Method in brief: as §1
# [6] = compound: Cc1cccc(CC(=O)N2CCc3c2ccc(-c2cn(C)c4ncnc(N)c24)c3F)n1
# Method in brief: as §1
# Sequence of UniProt O95202 (O95202 whole entry, looked up): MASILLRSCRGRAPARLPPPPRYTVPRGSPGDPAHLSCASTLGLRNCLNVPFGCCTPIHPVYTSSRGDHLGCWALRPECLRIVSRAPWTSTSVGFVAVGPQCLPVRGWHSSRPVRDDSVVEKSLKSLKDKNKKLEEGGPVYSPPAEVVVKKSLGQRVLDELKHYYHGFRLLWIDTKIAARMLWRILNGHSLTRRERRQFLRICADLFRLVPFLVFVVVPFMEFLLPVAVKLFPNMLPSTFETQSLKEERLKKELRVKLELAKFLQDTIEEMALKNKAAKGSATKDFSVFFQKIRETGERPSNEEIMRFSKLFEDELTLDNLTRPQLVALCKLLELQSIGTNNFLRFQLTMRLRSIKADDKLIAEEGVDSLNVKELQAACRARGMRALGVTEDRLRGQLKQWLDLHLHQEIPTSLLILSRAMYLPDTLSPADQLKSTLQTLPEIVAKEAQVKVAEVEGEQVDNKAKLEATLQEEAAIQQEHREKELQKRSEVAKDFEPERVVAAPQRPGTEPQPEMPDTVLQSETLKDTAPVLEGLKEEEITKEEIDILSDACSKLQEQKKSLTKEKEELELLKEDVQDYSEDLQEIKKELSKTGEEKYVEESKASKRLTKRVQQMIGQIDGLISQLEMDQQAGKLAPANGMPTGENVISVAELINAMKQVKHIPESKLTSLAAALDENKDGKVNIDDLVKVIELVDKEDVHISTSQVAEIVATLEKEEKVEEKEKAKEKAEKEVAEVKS
# Sequence of UniProt O14880 (O14880 whole entry, looked up): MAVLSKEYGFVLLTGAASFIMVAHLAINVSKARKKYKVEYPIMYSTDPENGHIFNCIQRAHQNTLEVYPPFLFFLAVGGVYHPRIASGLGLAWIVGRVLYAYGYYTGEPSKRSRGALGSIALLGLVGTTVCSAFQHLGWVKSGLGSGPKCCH
# Sequence of UniProt P48449 (P48449 whole entry, looked up): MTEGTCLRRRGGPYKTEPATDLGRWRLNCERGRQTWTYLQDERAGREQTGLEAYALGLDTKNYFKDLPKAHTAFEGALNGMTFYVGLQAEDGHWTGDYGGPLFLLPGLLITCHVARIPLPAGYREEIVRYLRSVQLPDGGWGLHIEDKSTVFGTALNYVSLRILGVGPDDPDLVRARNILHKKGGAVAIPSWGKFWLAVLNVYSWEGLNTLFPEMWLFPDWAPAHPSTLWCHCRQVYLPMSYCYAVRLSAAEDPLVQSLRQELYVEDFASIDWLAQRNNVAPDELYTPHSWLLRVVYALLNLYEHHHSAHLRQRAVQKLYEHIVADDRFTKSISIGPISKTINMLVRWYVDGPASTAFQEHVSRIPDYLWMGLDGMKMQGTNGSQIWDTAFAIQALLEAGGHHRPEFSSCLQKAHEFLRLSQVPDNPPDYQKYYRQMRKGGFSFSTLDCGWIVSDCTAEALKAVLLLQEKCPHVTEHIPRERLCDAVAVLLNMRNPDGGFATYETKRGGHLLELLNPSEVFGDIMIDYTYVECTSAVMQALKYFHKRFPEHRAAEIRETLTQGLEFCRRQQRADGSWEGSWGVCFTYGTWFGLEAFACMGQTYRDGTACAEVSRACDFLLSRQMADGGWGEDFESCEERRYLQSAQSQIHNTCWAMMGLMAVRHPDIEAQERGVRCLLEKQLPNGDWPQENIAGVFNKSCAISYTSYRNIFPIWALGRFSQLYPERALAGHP
# Sequence of UniProt O95239 (O95239 whole entry, looked up): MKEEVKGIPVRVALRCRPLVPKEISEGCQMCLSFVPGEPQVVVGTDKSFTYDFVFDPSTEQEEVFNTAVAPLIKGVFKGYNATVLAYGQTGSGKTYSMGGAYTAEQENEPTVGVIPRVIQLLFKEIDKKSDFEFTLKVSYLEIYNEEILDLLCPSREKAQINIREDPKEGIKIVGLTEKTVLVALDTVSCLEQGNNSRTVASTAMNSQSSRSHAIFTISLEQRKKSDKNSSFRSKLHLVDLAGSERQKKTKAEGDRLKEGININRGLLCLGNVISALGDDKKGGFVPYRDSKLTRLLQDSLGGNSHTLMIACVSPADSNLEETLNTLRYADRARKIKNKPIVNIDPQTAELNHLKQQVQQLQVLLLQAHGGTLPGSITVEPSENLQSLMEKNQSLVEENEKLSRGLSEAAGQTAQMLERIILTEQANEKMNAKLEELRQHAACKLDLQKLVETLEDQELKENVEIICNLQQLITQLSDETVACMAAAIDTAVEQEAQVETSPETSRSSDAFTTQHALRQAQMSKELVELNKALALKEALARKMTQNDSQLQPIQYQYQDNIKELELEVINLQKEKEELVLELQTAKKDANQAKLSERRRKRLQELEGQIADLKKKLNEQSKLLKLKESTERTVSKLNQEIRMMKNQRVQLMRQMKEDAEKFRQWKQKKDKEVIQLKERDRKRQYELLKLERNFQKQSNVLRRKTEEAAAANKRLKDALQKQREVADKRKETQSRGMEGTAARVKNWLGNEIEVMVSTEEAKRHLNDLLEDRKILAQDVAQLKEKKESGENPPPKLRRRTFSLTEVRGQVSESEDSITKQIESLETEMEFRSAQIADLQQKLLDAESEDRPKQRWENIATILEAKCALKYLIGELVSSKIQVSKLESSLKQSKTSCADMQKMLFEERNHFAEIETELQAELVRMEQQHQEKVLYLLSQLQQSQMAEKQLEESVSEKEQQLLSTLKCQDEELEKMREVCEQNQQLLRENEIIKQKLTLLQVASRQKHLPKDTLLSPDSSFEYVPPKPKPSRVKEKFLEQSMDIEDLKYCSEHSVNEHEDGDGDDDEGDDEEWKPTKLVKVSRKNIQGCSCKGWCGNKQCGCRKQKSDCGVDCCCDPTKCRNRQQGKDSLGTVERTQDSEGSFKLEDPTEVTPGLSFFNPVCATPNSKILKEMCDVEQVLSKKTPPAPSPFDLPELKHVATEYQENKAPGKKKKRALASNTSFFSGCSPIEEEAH
# Sequence of UniProt Q9NX58 (Q9NX58 whole entry, looked up): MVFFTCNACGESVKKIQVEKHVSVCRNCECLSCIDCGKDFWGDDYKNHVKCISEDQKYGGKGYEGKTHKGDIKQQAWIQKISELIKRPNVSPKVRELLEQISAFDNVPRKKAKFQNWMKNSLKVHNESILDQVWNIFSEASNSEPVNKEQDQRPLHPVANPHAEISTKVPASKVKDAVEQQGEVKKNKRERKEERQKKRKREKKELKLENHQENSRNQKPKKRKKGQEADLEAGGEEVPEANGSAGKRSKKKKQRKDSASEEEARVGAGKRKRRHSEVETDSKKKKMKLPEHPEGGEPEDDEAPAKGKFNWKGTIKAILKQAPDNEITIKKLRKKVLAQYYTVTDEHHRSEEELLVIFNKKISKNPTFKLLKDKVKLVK
# Sequence of UniProt P40692 (P40692 whole entry, looked up): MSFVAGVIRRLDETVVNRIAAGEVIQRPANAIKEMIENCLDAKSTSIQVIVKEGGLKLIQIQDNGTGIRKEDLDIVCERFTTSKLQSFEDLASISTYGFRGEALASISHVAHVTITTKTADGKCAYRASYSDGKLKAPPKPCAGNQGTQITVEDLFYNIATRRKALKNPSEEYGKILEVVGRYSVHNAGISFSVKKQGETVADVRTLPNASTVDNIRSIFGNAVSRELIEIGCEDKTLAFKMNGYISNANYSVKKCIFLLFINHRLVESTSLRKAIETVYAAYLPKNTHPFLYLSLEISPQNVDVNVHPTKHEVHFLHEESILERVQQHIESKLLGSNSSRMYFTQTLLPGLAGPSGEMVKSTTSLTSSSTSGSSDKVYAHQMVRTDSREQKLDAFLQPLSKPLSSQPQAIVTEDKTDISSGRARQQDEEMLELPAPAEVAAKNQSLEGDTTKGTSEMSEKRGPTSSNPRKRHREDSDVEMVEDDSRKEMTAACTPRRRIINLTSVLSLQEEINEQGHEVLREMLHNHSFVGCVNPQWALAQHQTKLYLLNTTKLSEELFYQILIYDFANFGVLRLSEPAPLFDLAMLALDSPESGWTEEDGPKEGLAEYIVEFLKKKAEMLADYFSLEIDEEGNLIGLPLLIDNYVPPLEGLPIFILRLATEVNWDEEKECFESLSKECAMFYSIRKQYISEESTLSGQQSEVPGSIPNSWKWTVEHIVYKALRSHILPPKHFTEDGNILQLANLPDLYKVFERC
# Sequence of UniProt Q14657 (Q14657 whole entry, looked up): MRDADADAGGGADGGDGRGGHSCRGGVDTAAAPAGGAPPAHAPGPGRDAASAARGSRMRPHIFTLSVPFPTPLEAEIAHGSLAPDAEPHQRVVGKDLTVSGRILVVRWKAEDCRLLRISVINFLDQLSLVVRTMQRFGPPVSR
# Sequence of UniProt Q96IZ6 (Q96IZ6 whole entry, looked up): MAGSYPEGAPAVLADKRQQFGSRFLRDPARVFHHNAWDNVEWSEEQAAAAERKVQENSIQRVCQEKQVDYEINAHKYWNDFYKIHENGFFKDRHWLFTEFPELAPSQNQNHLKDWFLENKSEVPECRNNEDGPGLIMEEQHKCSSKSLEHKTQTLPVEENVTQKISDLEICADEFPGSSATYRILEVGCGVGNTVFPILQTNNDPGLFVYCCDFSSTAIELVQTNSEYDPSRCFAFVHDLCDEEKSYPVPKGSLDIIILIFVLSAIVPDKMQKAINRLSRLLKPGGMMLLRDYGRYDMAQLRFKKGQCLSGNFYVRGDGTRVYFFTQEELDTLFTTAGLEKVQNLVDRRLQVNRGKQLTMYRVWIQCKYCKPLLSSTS
# Sequence of UniProt O95297 (O95297 whole entry, looked up): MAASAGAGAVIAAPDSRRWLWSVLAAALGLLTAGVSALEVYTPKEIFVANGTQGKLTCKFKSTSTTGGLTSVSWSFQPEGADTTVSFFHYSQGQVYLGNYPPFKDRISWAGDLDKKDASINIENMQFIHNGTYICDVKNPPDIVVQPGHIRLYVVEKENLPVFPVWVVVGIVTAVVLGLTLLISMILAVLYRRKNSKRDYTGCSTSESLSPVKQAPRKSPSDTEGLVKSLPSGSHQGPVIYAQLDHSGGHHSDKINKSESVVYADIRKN
Target,log2 fold change (alvocidib),log2 fold change (Tubastatin A),log2 fold change [1],log2 fold change (defactinib),log2 fold change [2],log2 fold change (encorafenib),log2 fold change [3],log2 fold change (alisertib),log2 fold change [4],log2 fold change (gefitinib),log2 fold change (lapatinib),log2 fold change (pictilisib),log2 fold change (crizotinib),log2 fold change [5],log2 fold change (duvelisib),log2 fold change (gandotinib),log2 fold change (tozasertib),log2 fold change (doramapimod),log2 fold change (bafetinib),log2 fold change [6]
MED14 (UniProt O60244),-0.017,-0.068,0.051,-0.008,0.015,0.012,0.003,-0.028,-0.018,0.001,-0.032,-0.006,-0.016,-0.058,-0.033,-0.016,0.046,-0.028,-0.036,0.037
LRCH3 (UniProt Q96II8),0,-0.238,-0.003,-0.002,0.069,0.021,0.045,0.021,-0.012,-0.075,-0.008,-0.08,-0.114,-0.046,-0.012,0.027,0.012,0.099,-0.104,0.059
MAP4 (UniProt E7EVA0),-0.074,0.1,0,0.01,0.037,-0.04,-0.117,-0.028,0.054,0.098,0.002,-0.054,-0.163,-0.096,0.012,0.007,0.055,0.017,-0.055,0.008
LETM1 (UniProt O95202),-0.046,-0.033,0.018,-0.007,-0.027,-0.001,-0.018,-0.022,-0.166,-0.04,-0.001,0.004,-0.043,0.015,-0.018,0.03,0.005,-0.01,-0.049,-0.085
MPZL1 (UniProt O95297),-0.01,0.048,-0.014,0.01,0.028,0.045,-0.082,0.007,0.012,0.016,-0.006,-0.026,0.074,0.132,0.001,-0.009,-0.029,-0.087,-0.027,-0.107
MLH1 (UniProt P40692),0.011,-0.167,-0.039,0.004,-0.013,0.044,0.129,-0.01,0.048,-0.053,-0.006,0.001,-0.085,-0.035,0.016,-0.04,-0.043,0.013,-0.063,0.038
LAGE3 (UniProt Q14657),-0.013,0.004,-0.001,-0.194,-0.035,0.047,-0.076,0.224,-0.042,0.107,0.002,-0.032,-0.014,0.04,-0.12,-0.013,0.043,0.009,0.084,0.013
LSS (UniProt P48449),-0.011,0.021,-0.03,-0.026,0.021,0.031,0.02,0.011,0.032,0.055,0,0.11,0.252 (active),0.01,0.008,0.028,0.02,0.031,0.13,-0.013
LYAR (UniProt Q9NX58),0.072,0.018,0.006,0.014,-0.002,-0.005,0.021,0.005,-0.001,-0.043,0,0.025,0.005,0.269 (active),0.017,-0.119,-0.025,-0.017,-0.008,-0.099
METTL2A (UniProt Q96IZ6),0.023,-0.079,0.058,0.019,-0.028,-0.007,0.055,-0.057,0.029,0.04,-0.001,-0.049,-0.026,0.056,0.052,-0.065,0.029,0.035,-0.017,-0.065
KIF4A (UniProt O95239),0.006,-0.145,0.022,0.006,0.005,-0.014,0.154,-0.041,-0.035,-0.018,0.007,-0.002,-0.043,0.012,-0.029,-0.061,0.021,0,-0.066,-0.006
MGST3 (UniProt O14880),0.071,0.043,0.054,0,0.029,-0.04,0.052,0.026,-0.005,-0.038,0.01,-0.017,0.004,0.23,-0.02,-0.078,-0.035,-0.025,-0.048,-0.087
